Experiment [1] in a line: qHTS assay for small molecule agonists of the p53 signaling pathway (AID 651631; calls by dose curve; further: nearly all actives have a fitted effect of over 15% in size; further: potency means the concentration at half of the fitted maximal effect). The method in brief: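 Stably transfected HCT-116 cells (beta-lactamase behind p53 response elements) get compounds after a 5 h settling period; 16 h later at 37 °C, FRET substrate is loaded and fluorescence read after 2 h.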
(Quantitative high-throughput screening tests each substance at several concentrations.)

Experiment [2] can be described thus: qHTS assay for small molecules that induce genotoxicity in human embryonic kidney cells expressing luciferase-tagged ATAD5 (AID 651632). Further: nearly all actives have a fitted effect of over 15% in size. The method in brief: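 Luminescent reporter readout, HEK293T ATAD5-luc line: 16 hr drug exposure (37C, 5% CO2) followed by Amplite, 30 min RT.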
Experiment [3] in a line: qHTS assay for small molecules that induce genotoxicity in human embryonic kidney cells expressing luciferase-tagged ATAD5 - cell viability (AID 651634; calls by dose curve; further: nearly all actives have a fitted effect of over 25% in size; further: potency means the concentration at half of the fitted maximal effect). In a few lines:
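Viability read: CellTiter-Fluor fluorescence, 30 min at 37C. Cells: HEK293T, luciferase-tagged ATAD5. Exposure: 15.5 hr, 37C, 5% CO2, compound or DMSO vehicle.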

A short description of experiment [4]: qHTS assay for small molecule disruptors of the mitochondrial membrane potential - cell viability (AID 720634; calls by dose curve;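 further: human HepG2 liver cancer cells; series mostly up to about 83 µM; nearly all actives have a fitted effect of over 20% in size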). The method in brief:
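HepG2, 1 hr compound, 37 C. ATP luminescence via CellTiter-Glo, 30 min RT, same well as m-MPI.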

Experiment [5] in a line: qHTS assay for small molecule disruptors of the mitochondrial membrane potential (AID 720635). Further: potency means the concentration at half of the fitted maximal effect. The method in brief:
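HepG2 cells exposed to compound 1 hr at 37C, then Mito-MPS dye 30 min. Ratio read of aggregate (540/590 nm) versus monomer (490/535 nm) fluorescence.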

A short description of experiment [6]: qHTS assay to test for compound auto fluorescence at 590 nm (red) in HepG2 cells (AID 720674). In a few lines: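 HepG2 cells, 2,000 per well in MEM with 10% FBS, attached overnight at 37 C, then got 23 nL compound or DMSO. After 1 hr at 37 C, 5% CO2, red fluorescence was read at 540/590 nm against Rose Bengal sodium as reference.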
A short description of experiment [7]: qHTS assay to test for compound auto fluorescence at 535 nm (green) in HepG2 cells (AID 720675).
Experiment [8] is described as follows: qHTS assay to test for compound auto fluorescence at 460 nm (blue) in HEK293 cells (AID 720678). Further: potency means the concentration at half of the fitted maximal effect. In a few lines:
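Triamterene serves as the blue fluorophore standard. Compound signal at 405/460 nm is read in HEK293 wells (2,000 cells, 10% dialyzed FBS) after overnight treatment at 37C.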

A short description of experiment [9]: qHTS assay to test for compound auto fluorescence at 590 nm (red) in HEK293 cells (AID 720679). In a few lines:
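We plated HEK293 cells in 10% dialyzed FBS medium, let them adhere for 4-5 hr, then added 23 nL compound. Overnight at 37C and 5% CO2 preceded fluorescence measurement at 540/590nm.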

The nature of experiment [10]: qHTS assay for small molecule agonists of the p53 signaling pathway - cell viability (AID 651633; calls by dose curve;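 further: p53RE-bla HCT reporter cells with a stable beta-lactamase p53 reporter; series mostly up to about 83 µM; nearly all actives have a fitted effect of over 30% in size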). The method in brief:
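p53RE-bla cells were treated with compound for 16 hours at 37 C. Cytotoxicity was then measured as CellTiter-Glo luminescence after 30 min at room temperature.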

A number with no mark means an inactive call. Results filed as inconclusive are left out. Calls of active or inactive are those of the source. Unless noted, the call rests on the fitted dose curve; in most records, active means well fitted curve in the direction sought with a large enough effect in the repeat runs; inconclusive means weak or mixed curves; inactive means no such curve, though single readings can be large; an effect the other way counts as inactive or inconclusive.
On the % scale 0 is the no-effect control and ±100 the full control effect; tags describe the fitted curve by direction and shape or compound fluorescence and quenching.

As to `CCCCC(=O)O[C@]1(C(=O)CO)CC[C@H]2[C@@H]3CCC4=CC(=O)CC[C@]4(C)[C@H]3[C@@H](O)C[C@@]21C`, the Potency result in experiment [1], in experiment [2], in experiment [3], in experiment [4], in [5] and in experiment [8] was “inactive” throughout. Moreover, the call in experiment [6], in [7] and in experiment [9] was inactive.

Consider `CCOC(=O)c1ccccc1OC`, for which the Potency result in experiment [2], in experiment [10], in experiment [3], in experiment [4], in [5] and in [8] was “inactive” each time. Moreover, the compound was classed as inactive in experiment [6], in experiment [7] and in experiment [9].

On to `CC1CN(c2cc3c(cc2F)c(=O)c(C(=O)O)cn3-c2ccc(F)cc2F)CCN1` (centres undefined), for which the Potency entry in experiment [2], in experiment [10], in [3], in experiment [4] and in [5] was “inactive” throughout. In addition, the result in experiment [6], in experiment [7] and in experiment [9] was inactive.

`C=CC(=C)CCCC(C)(C)OC(C)=O`: the Potency result in experiment [2], in experiment [10], in experiment [3], in experiment [4], in experiment [5] and in experiment [8] was “inactive” throughout. The result in [6] and in experiment [9] was inactive.

Take `COC(=O)CC(=O)C(C)(C)C`: the Potency result in experiment [2], in [10], in experiment [3], in [4], in experiment [5] and in experiment [8] was “inactive” throughout. Moreover, the compound was classed as inactive in experiment [6] and in experiment [9].

For `CC[C@H](NC(=O)c1cc(F)ccc1NS(=O)(=O)c1cccc2cccnc12)c1ccccc1`, the Potency entry in [2], in experiment [10], in experiment [3], in [4] and in [8] was “inactive” in each case. Besides, the call in experiment [6], in experiment [7] and in [9] was inactive.

Consider `CC(C)=CC=O`, for which the Potency result in experiment [2], in experiment [10], in [3], in experiment [4] and in experiment [5] was “inactive” in each case. Moreover, the compound was called inactive in [6], in [7] and in experiment [9].

In the case of `CC(C)(C)CC(C)(C)c1ccc(OCCO)cc1`, the Potency entry in [1], in experiment [2] and in experiment [4] was “inactive” in each case. The Potency was 54.2 µM (active) in experiment [3] and 60.8 µM (active) in [5]. Also, the outcome in experiment [6], in experiment [7] and in [9] was inactive.

Regarding `CC(C)CCCCCOC(=O)CCCCC(=O)OCCCCCC(C)C`, the Potency entry in [2], in experiment [10], in [3], in experiment [4], in experiment [5] and in [8] was “inactive” in each case. Further, the result in [6], in experiment [7] and in [9] was inactive.

For `CCC(Cc1ccccc1)(C(=O)c1ccc(N2CCOCC2)cc1)N(C)C` (centres undefined), the Potency result in experiment [1], in experiment [2], in [3] and in [8] was “inactive” in each case. Further, the Potency in [5] was 30.6 µM (active). The compound was classed as inactive in [6] and in experiment [9].

Turning to `Cc1occc1C(=O)Nc1ccc(C(=O)N2CCC(F)(F)/C(=C\C(=O)N3CCC(N4CCCCC4)CC3)c3ccccc32)cc1`, the Potency result in [2], in experiment [10], in experiment [3], in [4] and in experiment [8] was “inactive” each time. Besides, the result in [6], in experiment [7] and in [9] was inactive.

On to `CCCCC(=O)O[C@]1(C(=O)CO)[C@@H](C)C[C@H]2[C@@H]3CCC4=CC(=O)C=C[C@]4(C)[C@@]3(F)[C@@H](O)C[C@@]21C`, for which the Potency result in experiment [1], in experiment [2] and in experiment [3] was “inactive” throughout. For the same compound, the compound was classed as inactive in experiment [6], in experiment [7] and in [9].

As for `c1cnc2c(n1)CCCC2`, the Potency entry in experiment [1], in experiment [2] and in [10] was “inactive” in each case. Further, the compound was classed as inactive in [6], in [7] and in experiment [9].

On to `COC(OC)(C(=O)c1ccccc1)c1ccccc1`, for which the Potency result in experiment [2], in experiment [10], in experiment [3], in experiment [4] and in [8] was “inactive” each time. The result in [6], in [7] and in experiment [9] was inactive.

Regarding `CC(C)(CCl)c1ccccc1`, the Potency entry in experiment [1], in [2], in experiment [10], in experiment [3] and in [8] was “inactive” each time. Besides, the outcome in experiment [6] and in experiment [9] was inactive.

Take `CCc1c2c(nc3ccc(OC(=O)N4CCC(N5CCCCC5)CC4)cc13)-c1cc3c(c(=O)n1C2)COC(=O)[C@]3(O)CC`: the values for the Potency in [1], in experiment [5] and in [8] were 2.66 µM (active), 11.9 µM (active) and 12.6 µM [fluorescent] (active), respectively. Besides, the Potency result in experiment [2], in experiment [3] and in [4] was “inactive” each time. Further, the result in experiment [6], in [7] and in experiment [9] was inactive.

As for `CC(C)C(=O)O`, the Potency entry in [1], in experiment [2], in experiment [10], in [3] and in experiment [8] was “inactive” throughout. For the same compound, the call in [6] and in experiment [9] was inactive.

On to `C1COCO1`, for which the Potency result in [2], in experiment [10], in experiment [3], in experiment [4] and in experiment [8] was “inactive” each time. Besides, the compound was classed as inactive in experiment [6], in [7] and in experiment [9].

In the case of `CO/N=C1\CN(c2nc3c(cc2F)c(=O)c(C(=O)O)cn3C2CC2)CC1CN` (centres undefined), the Potency entry in [2], in [10], in experiment [3], in experiment [4], in experiment [5] and in experiment [8] was “inactive” each time. Besides, the result in [6] and in experiment [9] was inactive.

Regarding `O=C(O)C(Cc1cc(I)c(O)c(I)c1)c1ccccc1` (centres undefined), the Potency entry in [2], in experiment [10], in [3], in experiment [4] and in experiment [5] was “inactive” each time. Further, the compound was classed as inactive in [6] and in experiment [9].

With `C(=C\c1ccccc1)/CN1CCN(C(c2ccccc2)c2ccccc2)CC1`, the Potency result in [1], in [10], in experiment [3], in experiment [4] and in experiment [5] was “inactive” in each case. Moreover, the fluorescence, relative to Rose Bengal in experiment [6] is -0.246% [at 18.6 µM]. In addition, in [7], the fluorescence, % of fluorescein control was 0.0028% [at 18.6 µM]. The fluorescence, % of triamterene in [8] is 0.048% [at 18.6 µM]. For the same compound, in experiment [9], the fluorescence, % of fluorescent control is 0.417% [at 18.6 µM].

As to `CCCCCCCC/C=C\CCCCCCCC(=O)OC(CO)CO`, the Potency result in experiment [2], in experiment [10], in experiment [3], in [4], in experiment [5] and in [8] was “inactive” in each case. The call in experiment [6] and in experiment [9] was inactive.

As for `C[N+]1(C)CCC(=C(c2ccccc2)c2ccccc2)CC1`, the Potency entry in experiment [1], in experiment [2] and in [10] was “inactive” in each case. Besides, in [6], the fluorescence, relative to Rose Bengal is -0.257% [at 18.6 µM]. For the same compound, the fluorescence, % of fluorescein control in experiment [7] is -0.0806% [at 18.6 µM]. For the same compound, the fluorescence, % of triamterene in experiment [8] is 0.577% [at 18.6 µM]. In addition, the fluorescence, % of fluorescent control in experiment [9] was -0.153% [at 18.6 µM].

As to `CC(=O)OCC(=O)[C@H]1CC[C@H]2[C@@H]3CCC4=CC(=O)CC[C@]4(C)[C@H]3CC[C@]12C`, the Potency entry in experiment [2], in [10], in experiment [3], in [4], in experiment [5] and in experiment [8] was “inactive” in each case. Also, the call in experiment [6], in experiment [7] and in experiment [9] was inactive.

Source of the values: PubChem BioAssay (Tox21).
